# Most compounds without a hit are left out; they make up all but 8.9% or so of the library.
# HPGD block – inhibitors of human 15-hydroxyprostaglandin dehydrogenase (HPGD) | AID 894 | purified HPGD, NADH fluorescence kinetic, PGE2 substrate | P15428 | 4.3% of 150,000 active | Potency, µM, inactives show at the highest dose activity change, negative = inhibition, usual class: inhibitors; active = well fitted inhibition curve with a large enough effect, not every such curve was filed as active; inconclusive = small, poorly fitted or top-dose-only effect, or another doubt; inactive = no such curve, though single readings can be large or run the other way; also: potency is read from the fitted curve at half-maximal effect
# Target sequence (P15428 whole entry, looked up): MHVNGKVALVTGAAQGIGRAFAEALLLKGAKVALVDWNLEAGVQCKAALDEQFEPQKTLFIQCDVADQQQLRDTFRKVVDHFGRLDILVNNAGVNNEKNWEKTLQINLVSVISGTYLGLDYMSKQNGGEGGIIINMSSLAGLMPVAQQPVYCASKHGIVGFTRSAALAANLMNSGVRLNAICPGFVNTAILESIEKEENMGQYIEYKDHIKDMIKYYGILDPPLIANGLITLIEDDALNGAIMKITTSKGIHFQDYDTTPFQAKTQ
#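 NADH formation kinetics: reaction with 30 uM PGE2 and 1 mM NAD+ (final), 20 nM enzyme, Tris-HCl pH 8 with Tween 20, after 15 min compound preincubation at room temperature. Fluorescence change, last versus first of five reads.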
# IMPase cell inh – IMPase inhibition in cells; P97697; CHO-M1 cells, IP1 accumulation, HTRF TR-FRET ratio; inhibition (IP1 accumulation), % at 46.1 µM; 120,000 tested, under 10 active; AID 901; active = well fitted curve in the direction sought with a large enough effect in the signal ratio, not every such curve was filed as active; inconclusive = small, poorly fitted or top-dose-only effect, or a change in a side signal; inactive = no such curve, though single readings can be large or run the other way; the % refers to the signal ratio;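 also: cells stimulated with carbachol in lithium chloride buffer; plate controls were DMSO basal wells for no effect and reference inhibitor wells for full effect; higher means more IMPase inhibition seen as more IP1 and lower FRET ratio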
#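 CHO-M1 cells (CHO stably expressing M1 receptor), compound up to 46 uM final, stimulated with carbachol (50 uM as added) in buffer with 50mM LiCl, pH 7.4, 30 min at 37C. Cytosolic IP1 read by TR-FRET; AC50 from Hill fits.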
# ALDH1A1 inh – blocks purified human ALDH1A1 activity. Purified ALDH1A1, NADH fluorescence, propionaldehyde substrate. 7.3% of 220,000 active. Potency, µM (top dose mostly 75.3 µM), inactives show top-dose activity, negative = inhibition, actives largely listed as inhibitors. AID 1030. P00352; active = well fitted inhibition curve with a large enough effect, not every such curve was filed as active; inconclusive = small, poorly fitted or top-dose-only effect, or another doubt; inactive = no such curve, though single readings can be large or run the other way;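 also: potency is read from the fitted curve at half-maximal effect; plate controls were no enzyme wells and a reference inhibitor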
# NPSR antag – antagonists of human neuropeptide S receptor cAMP signaling; CHO-NPSR cells, cAMP TR-FRET, antagonist mode; Potency, µM (series often up to 38.3 µM), inactives show top-dose activity change, negative = inhibition, most hits filed as inhibitors; Q6W5P4; 1% of 220,000 active; AID 1461; also: potency is read from the fitted curve at half-maximal effect; nearly all actives have a fitted effect of over 50% in size
# Target sequence (Q6W5P4 whole entry, looked up): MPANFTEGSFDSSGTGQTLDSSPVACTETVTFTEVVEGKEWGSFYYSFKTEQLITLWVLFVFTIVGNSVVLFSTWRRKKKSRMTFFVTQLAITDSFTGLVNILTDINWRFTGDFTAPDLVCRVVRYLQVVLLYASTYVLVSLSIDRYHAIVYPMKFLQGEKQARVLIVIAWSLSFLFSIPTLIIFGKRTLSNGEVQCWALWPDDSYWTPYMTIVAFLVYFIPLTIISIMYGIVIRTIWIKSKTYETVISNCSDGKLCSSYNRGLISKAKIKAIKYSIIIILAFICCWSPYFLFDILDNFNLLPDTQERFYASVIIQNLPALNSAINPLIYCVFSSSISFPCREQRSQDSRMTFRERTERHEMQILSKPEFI
# ALOX12 inhib – blocks human 12-lipoxygenase activity. Potency, µM (series often up to 57.1 µM), for inactives: at the top dose activity change, negative = inhibition, hits mostly inhibitors. 0.12% of 150,000 active. purified 12-hLO, xylenol orange hydroperoxide absorbance. AID 1452; also: potency is read from the fitted curve at half-maximal effect; nearly all actives have a fitted effect of over 55% in size
#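 Lipoxygenase turnover measured by absorbance at 573 and 405 nm after Fe-XO development. Human 12hLO 150 nM, arachidonate 40 uM, pH 7.0 Hepes buffer with detergent; 15 min compound preincubation, 30 min reaction.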
# IMPase Li inh – cell-permeable IMPase inhibitors with lithium potentiation; CHO-M1 cells, IP1 TR-FRET (IP-One), carbachol + lithium; Potency, µM (doses to about 59.4 µM), for the others: top-dose activity, negative = IMPase inhibition, hits mostly inhibitors; 0.35% of 210,000 active; AID 1457;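 also: IP1 builds up when IMPase is blocked and the TR-FRET signal falls; potency is read from the fitted curve at half-maximal effect; plate controls were basal vehicle for no effect and high inhibitor control for full effect; nearly all actives have a fitted effect of over 50% in size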
#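 CHO cells stably expressing M1 receptor (2000/well, cultured 16–30 h) treated 30 min at 37C with compound plus low lithium. Cytosolic IP1 by TR-FRET (665/620 ratio and 620 channel) after 10 min lysis; AC50 by Hill fit.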
# An asterisk follows results filed as active; ? = inconclusive; . = not tested or not shown; [ ] = dose if it differs, or a comment. Unless noted, calls follow the shape of the dose curve; as a rule, active = well fitted curve in the direction sought with a large enough effect; inconclusive = small, poorly fitted or top-dose-only effect, or another doubt; inactive = no such curve, though single readings can be large; an effect the other way counts as inactive or inconclusive. Unless noted, % is scaled to controls: 0 for no effect and ±100 for the full control effect.
SMILES,HPGD block,IMPase cell inh,ALDH1A1 inh,NPSR antag,ALOX12 inhib,IMPase Li inh
CCC(C)NC(=S)N1CCN(C)CC1 (configuration not stated),.,.,22µM*,14%,.,-3%
CC(=O)C1C(=O)CC(C)(O)C(C(C)=O)C1c1ccc(N(C)C)cc1 (configuration not stated),0%,-8,3.2µM*,-8%[46.1 µM],-11%,29%[38.3 µM]
CCOC(=O)c1c(NC(=O)CSc2nnc(-c3ccco3)o2)sc(C)c1C,-22%,7,8.9µM*,?,-2%,22%[38.3 µM]
O=C(NCc1ccccn1)c1cc2n(n1)C(C(F)(F)F)CC(c1ccco1)N2 (configuration not stated),-16%,6,?,-1%[46.1 µM],-5%,30%[38.3 µM]
CCCCN(C)C(=O)c1cn(CC)c2ccc(S(=O)(=O)N(C)C)cc2c1=O,-7%,9,-7%,2%[46.1 µM],0%,-2%[38.3 µM]
COc1cccc(NC(=O)N2CCN(c3nnnn3-c3ccccc3)CC2)c1,.,.,6.3µM*,-12%,.,-2%
COc1ccc2c(CSc3nc4nc(C)cc(C)n4n3)cc(=O)oc2c1,9%,11,-5%,?,-5%,21%[38.3 µM]
CC(=O)Oc1ccc(C2OC(=O)c3ccccc3N2C(C)=O)cc1 (configuration not stated),-6%,-11,-11%,?,-1%,19%[38.3 µM]
CN(C)S(=O)(=O)c1ccc(C(=O)Nc2ccccc2SCCC#N)cc1,.,.,16µM*,-31%,.,2%
Cn1cc(S(=O)(=O)N2CCN(C(=O)c3ccco3)CC2)c(=O)n(C)c1=O,-12%,-4,1%,1%[46.1 µM],1%,0%[38.3 µM]
N=c1n(CCN2CCCCC2)c2ccccc2n1CC(O)c1cccc(Br)c1 (configuration not stated),1%,?,-15%,9%[46.1 µM],-8%,-3%[38.3 µM]
NC(=O)c1ccc(C(F)(F)F)n(Cc2ccccc2Cl)c1=O,-3%,5,7%,-5%[46.1 µM],-16%,-1%[38.3 µM]
Cc1cccc2cc(C#N)c(SCC(=O)NCc3cccs3)nc12,-10%,.,6%,7.9µM*,-2%,7.9µM*
O=C(/C=C/c1ccc(N2CCCCC2)c([N+](=O)[O-])c1)c1ccc(O)cc1,.,.,25µM*,-42%,.,23%
CCCn1c(=O)c(C(=O)NCc2ccc(OC)c(OC)c2)c(O)c2ccccc21,?,8,?,?,?,-14%[38.3 µM]
CC(C)c1ccc(/C=C2\CC/C(=C\C=N\N(C)C)C2=O)cc1,-23%,10,0.4µM*,-17%[46.1 µM],?,9%[38.3 µM]
CC(/C=C/C(=O)c1ccc(C)cc1)=C\c1ccccc1,-15%,5,-7%,-26%[46.1 µM],-12%,2%[38.3 µM]
Cc1ccccc1NC(=S)N1CCC(C(=O)c2ccc(F)cc2)CC1,-17%,-9[1.84 µM],-2%,11%[46.1 µM],-8%,21%[38.3 µM]
COC(=O)C1CCN(S(=O)(=O)Cc2ccccc2)CC1,22µM*,25,?,?,-2%,9%[38.3 µM]
CC(=O)O[C@@]1(C(C)=O)CCC2C3C=C(Cl)C4=CC(=O)C5CC5[C@@]4(C)C3CC[C@]21C (some centres not stated),-6%,.,1%,.,-5%,30%
Cc1ccn2c(Nc3ccc4c(c3)OCCO4)c(-c3ccc(Cl)s3)nc2c1,.,10,.,.,.,.
Cc1onc(-c2ccccc2)c1C(=O)N1CCCSC1=Nc1ccccc1,-20%,7,11µM*,?,2%,42%[38.3 µM]
CCc1ccccc1NC(=O)N[C@H](C(=O)O)C(C)CC (some centres not stated),-4%,-7,-5%,-4%[46.1 µM],8%,19%[38.3 µM]
Cc1cc(C)nc(N2CCCC(C(=O)Nc3ccc4nc(C)c(C)nc4c3)C2)n1 (configuration not stated),-14%,-3,16µM*,-11%[46.1 µM],-8%,13%[38.3 µM]
Cc1cc(C)c(C(=O)C[n+]2cccc(C(N)=O)c2)c(C)c1,.,.,.,30%,.,.
SMILES,HPGD block,IMPase cell inh,ALDH1A1 inh,NPSR antag,ALOX12 inhib,IMPase Li inh
COc1ccc(Cl)cc1C(=O)CSc1nnnn1C1CCCCC1,-26%,14,5µM*,-20%[46.1 µM],-4%,19%
CCN1CCN(CC(=O)N2N=CCC2c2ccccc2)CC1 (configuration not stated),.,.,.,8%,.,.
Cn1c(=O)c(-c2ccccc2)nc2cnc(Oc3ccccc3)nc21,-18%,.,?,.,-5%,-4%
Nc1ccccc1S[C@@H](C[N+](=O)[O-])c1ccc2c(c1)OCO2,3.2µM*,.,3.5µM*,.,-17%[11.4 µM],11%
Cc1cc(-c2n[nH]c(=S)n2/N=C/c2ccc(Cl)c([N+](=O)[O-])c2)n[nH]1,7.9µM*,.,14µM*,-19%,-3%,-25%
O=C1/C(=C/c2ccc([N+](=O)[O-])cc2)C=C(c2ccccc2)N1c1ccccc1,.,?,-2%,-19%[46.1 µM],-8%,.
O=C(NCc1cccs1)c1ccccc1C(=O)NCc1cccs1,-4%,-14,4%,10%[46.1 µM],1%,6%[38.3 µM]
Cc1ccc(O)c(-c2cc(-c3ccccc3F)[nH]n2)c1,4.5µM*,9,-3%,?,4%,44%[38.3 µM]
O=C(CCCN1C(=O)c2ccccc2C1=O)Nc1c2c(nc3c1CCC3)CCC2,-13%,10,-1%,-7%[46.1 µM],3%,11µM*
CC(=O)Nc1ccc(OCC(=O)NC(C)C(C)C)cc1 (configuration not stated),-6%,4,18%,-3%[46.1 µM],5%,6%[38.3 µM]
COc1ccc(Nc2nc(C)cc(C)c2C#N)cc1,?,3,?,-9%[46.1 µM],-5%,-12%[38.3 µM]
O=C(CSc1c[nH]c2ccccc12)NCC1CCCO1 (configuration not stated),4µM*,7,-5%,?,1%,21%[38.3 µM]
COc1ccc(NC(=O)N2CCc3nc(-c4ccc(OC)cc4C)c4c(c3C2)CO[C@@H](c2ccccc2)C4)cc1,-6%,.,4µM*,.,-2%[11.4 µM],-1%
CC1(C)Cc2nc3n[nH]c(N)c3cc2CO1,-12%,-2,5%,-9%[46.1 µM],-1%,24%[38.3 µM]
CC(=O)/C(CN1CCCCC1)=N\O,-7%,4,3.5µM*,-4%[46.1 µM],-5%,14%[38.3 µM]
CC(C)CNC(=O)c1cc(-c2ccc(Cl)c(Cl)c2)on1,-11%,0,-12%,1%[46.1 µM],-2%,10%[38.3 µM]
Cc1cc(C)c(C(=O)COC(=O)c2ccc([N+](=O)[O-])o2)cc1C,.,.,2µM*,11%,.,15%
CCOC(=O)C/C(N)=N/NC(=O)c1ccc(Cl)cc1Cl,.,.,2%,3%,.,-6%
CCn1ccnc1CN(C)Cc1cn(-c2cccc(C)c2)nc1-c1cccc(F)c1,.,.,20µM*,?,.,25%
O=C(Nn1c(SCc2ccccc2F)nc2ccsc2c1=O)c1ccccc1,-4%,.,?,-19%,4%,10%
COc1ccc(C(=S)Nc2ccc(C)cc2)cc1,22µM*,-6,?,-9%[46.1 µM],4%,-9%[38.3 µM]

# Assay outcomes: PubChem, National Center for Advancing Translational Sciences (NCATS)
